Experimental findings from the supplement of paper PMC10849652 are described below.

What all share (experiment): log2 fold change, soluble protein after heating vs DMSO (PISA); higher = thermal stabilisation; K562 cells, 10 uM, 30 min; active = over 0.2 and 3.5 SD of the protein, either way, in both replicates (recomputed)
Compound in assay [1]: NC(=O)Nc1cc(-c2cccc(F)c2)sc1C(=O)N[C@H]1CCCNC1
Put shortly: (§1)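 K562 cells at 2×10^6 cells/mL were treated with 10 μM compound for 30 min. Aliquots were heated for 3 min across 48°C-58°C, pooled, and extracted in PBS with 0.5% NP-40 at 4°C; soluble protein was the supernatant after 21,000xg for 90 min. Soluble protein was quantified by TMTpro 16plex LC-MS/MS with channel sums equalised, and reported as log2 fold change in thermal stability against DMSO controls, with values from duplicates.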

Compound in assay [2]: NC(=O)c1cnc(N[C@@H]2CCCC[C@@H]2N)nc1Nc1cccc(-n2nccn2)c1
Put shortly:
as §1

Compound in assay [3]: NC1(c2ccc(-c3nc4ccn5c(=O)[nH]nc5c4cc3-c3ccccc3)cc2)CCC1
An outline of the steps: as §1

Compound in assay [4]: NCC(=O)Nc1ccc(-n2nc(C(F)(F)F)cc2-c2ccc3c(ccc4ccccc43)c2)cc1
Put shortly:
as §1

Compound in the next assay: Nc1ccccc1NC(=O)c1ccc(CNC(=O)OCc2cccnc2)cc1 [entinostat]
Put shortly: as §1

Compound in a further assay: O=C(CCCCCCC(=O)Nc1ccccc1)NO [vorinostat]
Put shortly:
as §1

Compound in another assay: O=C(CCCCCCNC(=O)c1cnc(N(c2ccccc2)c2ccccc2Cl)nc1)NO [citarinostat]
An outline of the steps:
as §1

Compound in a further assay: O=C(O)c1ccc2c(c1)nc(Nc1cccc(Cl)c1)c1ccncc12 [silmitasertib]
An outline of the steps: as §1

Compound in assay [5]: O=C1NC(=O)C(c2cnc3ccccn23)=C1c1cn2c3c(cc(F)cc13)CN(C(=O)N1CCCCC1)CC2
Put shortly: as §1

Compound in assay [6]: c1cc(OCCN2CCCCC2)cc(-c2n[nH]c3ccc(-c4nnc[nH]4)cc23)c1
An outline of the steps:
as §1

Compound in a further assay: c1cn2cc(-c3ccc4cn[nH]c4c3)nc(Nc3ccc(N4CCOCC4)cc3)c2n1 [entospletinib]
Put shortly: as §1

About 7,900 targets were measured; listed, in parts, are those with a hit and a random draw of the rest. About 0.6% of all pairs of compound and target were hits. A number with no mark means an inactive call.

UniProt P40939, sequence (P40939 whole entry, looked up): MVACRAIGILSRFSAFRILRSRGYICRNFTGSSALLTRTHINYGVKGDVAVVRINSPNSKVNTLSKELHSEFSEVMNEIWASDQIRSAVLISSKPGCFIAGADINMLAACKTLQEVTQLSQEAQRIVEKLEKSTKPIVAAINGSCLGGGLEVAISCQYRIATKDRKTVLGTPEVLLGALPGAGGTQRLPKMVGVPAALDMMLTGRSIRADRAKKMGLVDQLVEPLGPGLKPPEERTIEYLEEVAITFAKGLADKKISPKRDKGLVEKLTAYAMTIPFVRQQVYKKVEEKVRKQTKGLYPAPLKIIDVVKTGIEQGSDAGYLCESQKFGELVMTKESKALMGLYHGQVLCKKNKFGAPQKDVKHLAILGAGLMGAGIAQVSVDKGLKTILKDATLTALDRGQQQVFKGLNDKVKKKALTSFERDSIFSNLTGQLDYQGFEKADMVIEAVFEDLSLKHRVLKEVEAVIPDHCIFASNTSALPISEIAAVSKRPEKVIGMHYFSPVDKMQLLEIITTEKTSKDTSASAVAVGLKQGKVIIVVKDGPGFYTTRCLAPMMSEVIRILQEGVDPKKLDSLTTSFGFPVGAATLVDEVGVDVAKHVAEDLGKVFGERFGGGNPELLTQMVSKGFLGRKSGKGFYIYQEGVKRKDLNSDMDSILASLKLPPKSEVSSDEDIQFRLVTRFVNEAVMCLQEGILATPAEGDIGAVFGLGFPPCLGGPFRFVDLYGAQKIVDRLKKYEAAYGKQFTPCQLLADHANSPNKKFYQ
UniProt Q9BVP2, sequence (Q9BVP2 whole entry, looked up): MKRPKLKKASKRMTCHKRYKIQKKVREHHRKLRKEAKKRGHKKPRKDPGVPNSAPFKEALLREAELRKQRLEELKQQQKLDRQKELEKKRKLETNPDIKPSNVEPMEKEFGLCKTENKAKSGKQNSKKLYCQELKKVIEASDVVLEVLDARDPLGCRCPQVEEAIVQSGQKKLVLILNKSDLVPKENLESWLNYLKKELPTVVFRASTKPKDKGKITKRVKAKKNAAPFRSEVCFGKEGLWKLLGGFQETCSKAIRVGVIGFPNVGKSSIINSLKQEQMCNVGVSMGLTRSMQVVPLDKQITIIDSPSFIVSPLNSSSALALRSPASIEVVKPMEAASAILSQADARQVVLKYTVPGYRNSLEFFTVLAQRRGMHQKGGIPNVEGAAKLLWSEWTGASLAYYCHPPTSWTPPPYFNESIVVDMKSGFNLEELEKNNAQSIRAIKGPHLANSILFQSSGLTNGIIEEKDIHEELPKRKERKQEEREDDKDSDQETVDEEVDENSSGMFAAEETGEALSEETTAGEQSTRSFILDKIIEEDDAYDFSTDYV
UniProt Q16774, sequence (Q16774 whole entry, looked up): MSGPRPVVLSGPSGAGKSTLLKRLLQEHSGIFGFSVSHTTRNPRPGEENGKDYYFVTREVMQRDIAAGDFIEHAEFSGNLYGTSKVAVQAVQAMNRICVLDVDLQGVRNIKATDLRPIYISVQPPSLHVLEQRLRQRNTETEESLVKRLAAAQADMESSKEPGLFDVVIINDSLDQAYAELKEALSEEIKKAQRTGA
UniProt P23327, sequence (P23327 whole entry, looked up): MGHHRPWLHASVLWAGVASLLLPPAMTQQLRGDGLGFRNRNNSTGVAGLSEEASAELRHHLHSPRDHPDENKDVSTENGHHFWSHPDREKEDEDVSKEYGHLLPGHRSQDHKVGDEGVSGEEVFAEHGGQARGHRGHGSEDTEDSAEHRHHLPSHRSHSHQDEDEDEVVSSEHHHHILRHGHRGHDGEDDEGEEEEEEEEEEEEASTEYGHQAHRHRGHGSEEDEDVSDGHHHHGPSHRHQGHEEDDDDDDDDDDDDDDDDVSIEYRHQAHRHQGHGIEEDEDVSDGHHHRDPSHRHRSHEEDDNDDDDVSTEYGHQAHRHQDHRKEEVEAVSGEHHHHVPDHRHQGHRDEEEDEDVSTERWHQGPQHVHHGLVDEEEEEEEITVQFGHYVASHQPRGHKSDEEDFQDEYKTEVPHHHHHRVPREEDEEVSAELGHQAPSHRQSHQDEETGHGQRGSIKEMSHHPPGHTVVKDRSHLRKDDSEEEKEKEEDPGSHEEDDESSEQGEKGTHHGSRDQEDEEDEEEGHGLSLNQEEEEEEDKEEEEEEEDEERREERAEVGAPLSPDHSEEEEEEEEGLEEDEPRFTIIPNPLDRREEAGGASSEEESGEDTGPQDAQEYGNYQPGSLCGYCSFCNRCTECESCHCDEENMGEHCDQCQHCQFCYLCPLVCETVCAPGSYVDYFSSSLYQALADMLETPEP
UniProt O14893, sequence (O14893 whole entry, looked up): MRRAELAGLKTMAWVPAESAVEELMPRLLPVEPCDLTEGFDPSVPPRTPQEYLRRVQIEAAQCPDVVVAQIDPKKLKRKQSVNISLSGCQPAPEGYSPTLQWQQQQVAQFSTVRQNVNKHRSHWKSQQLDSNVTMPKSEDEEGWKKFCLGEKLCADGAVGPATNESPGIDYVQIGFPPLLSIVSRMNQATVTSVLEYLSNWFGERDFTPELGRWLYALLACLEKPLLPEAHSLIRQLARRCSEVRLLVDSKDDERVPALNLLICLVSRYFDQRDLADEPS
UniProt Q9NRD1, sequence (Q9NRD1 whole entry, looked up): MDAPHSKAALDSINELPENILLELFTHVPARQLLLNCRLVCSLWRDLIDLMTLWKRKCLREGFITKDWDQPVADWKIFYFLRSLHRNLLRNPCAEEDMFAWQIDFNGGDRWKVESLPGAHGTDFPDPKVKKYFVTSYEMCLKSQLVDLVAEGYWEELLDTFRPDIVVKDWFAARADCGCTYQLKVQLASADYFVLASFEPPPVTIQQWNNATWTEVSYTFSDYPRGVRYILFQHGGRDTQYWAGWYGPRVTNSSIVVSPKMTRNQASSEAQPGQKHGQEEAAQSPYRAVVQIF
UniProt Q92538, sequence (Q92538 whole entry, looked up): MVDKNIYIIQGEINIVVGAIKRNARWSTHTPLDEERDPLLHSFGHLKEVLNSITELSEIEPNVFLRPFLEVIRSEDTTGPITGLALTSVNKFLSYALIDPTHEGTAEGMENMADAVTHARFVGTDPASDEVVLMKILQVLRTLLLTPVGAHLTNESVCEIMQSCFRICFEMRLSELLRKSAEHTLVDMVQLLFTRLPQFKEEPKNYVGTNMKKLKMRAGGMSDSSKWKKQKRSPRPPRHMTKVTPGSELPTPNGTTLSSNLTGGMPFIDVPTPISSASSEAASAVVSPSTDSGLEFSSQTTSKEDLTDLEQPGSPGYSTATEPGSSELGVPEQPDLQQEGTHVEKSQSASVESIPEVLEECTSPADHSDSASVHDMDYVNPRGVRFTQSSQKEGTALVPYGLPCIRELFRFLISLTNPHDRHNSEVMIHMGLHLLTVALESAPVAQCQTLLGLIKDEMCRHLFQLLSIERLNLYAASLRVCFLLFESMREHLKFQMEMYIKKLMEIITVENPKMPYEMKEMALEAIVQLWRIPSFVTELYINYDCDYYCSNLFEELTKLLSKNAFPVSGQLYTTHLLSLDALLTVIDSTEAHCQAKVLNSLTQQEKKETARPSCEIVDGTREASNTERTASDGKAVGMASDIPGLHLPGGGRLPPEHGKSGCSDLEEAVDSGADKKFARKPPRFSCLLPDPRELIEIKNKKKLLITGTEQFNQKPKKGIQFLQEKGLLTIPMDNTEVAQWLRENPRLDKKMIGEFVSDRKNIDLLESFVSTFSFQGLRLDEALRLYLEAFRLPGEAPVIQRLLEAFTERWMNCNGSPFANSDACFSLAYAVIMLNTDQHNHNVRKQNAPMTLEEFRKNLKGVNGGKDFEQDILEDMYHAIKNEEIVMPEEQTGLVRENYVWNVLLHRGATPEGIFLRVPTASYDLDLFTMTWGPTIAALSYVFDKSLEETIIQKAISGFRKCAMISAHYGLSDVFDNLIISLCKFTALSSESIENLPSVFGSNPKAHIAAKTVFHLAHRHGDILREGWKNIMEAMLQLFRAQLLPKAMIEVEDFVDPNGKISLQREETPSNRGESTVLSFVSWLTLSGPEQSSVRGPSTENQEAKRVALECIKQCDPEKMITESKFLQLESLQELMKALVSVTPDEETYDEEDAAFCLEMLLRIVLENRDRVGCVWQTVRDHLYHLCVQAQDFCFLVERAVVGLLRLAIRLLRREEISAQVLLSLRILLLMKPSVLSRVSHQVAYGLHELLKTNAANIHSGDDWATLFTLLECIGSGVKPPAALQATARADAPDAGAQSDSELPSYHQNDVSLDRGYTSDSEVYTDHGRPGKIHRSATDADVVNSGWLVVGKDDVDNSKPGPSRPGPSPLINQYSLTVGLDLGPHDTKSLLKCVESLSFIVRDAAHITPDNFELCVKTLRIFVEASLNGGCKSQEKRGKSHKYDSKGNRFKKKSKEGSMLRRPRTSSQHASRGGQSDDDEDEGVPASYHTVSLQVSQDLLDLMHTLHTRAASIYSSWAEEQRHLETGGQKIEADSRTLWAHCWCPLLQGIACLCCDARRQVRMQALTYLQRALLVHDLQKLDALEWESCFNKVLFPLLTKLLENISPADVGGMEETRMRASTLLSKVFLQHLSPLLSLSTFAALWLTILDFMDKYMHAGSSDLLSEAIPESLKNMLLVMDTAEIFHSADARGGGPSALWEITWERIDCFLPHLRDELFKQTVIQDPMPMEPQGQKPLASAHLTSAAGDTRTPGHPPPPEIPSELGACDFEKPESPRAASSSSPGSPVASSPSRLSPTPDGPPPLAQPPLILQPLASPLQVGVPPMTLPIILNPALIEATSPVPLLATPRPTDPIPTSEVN
UniProt Q9H6D7, sequence (Q9H6D7 whole entry, looked up): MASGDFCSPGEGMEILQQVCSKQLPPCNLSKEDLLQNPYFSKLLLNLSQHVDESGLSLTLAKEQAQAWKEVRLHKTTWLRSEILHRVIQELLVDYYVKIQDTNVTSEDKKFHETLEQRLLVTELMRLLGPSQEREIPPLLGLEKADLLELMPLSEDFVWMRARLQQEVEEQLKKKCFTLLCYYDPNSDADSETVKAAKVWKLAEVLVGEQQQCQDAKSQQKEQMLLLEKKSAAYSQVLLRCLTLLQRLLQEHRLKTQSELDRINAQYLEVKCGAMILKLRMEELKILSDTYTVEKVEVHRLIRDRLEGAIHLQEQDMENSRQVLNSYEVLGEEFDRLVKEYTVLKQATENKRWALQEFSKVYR

Regarding GEMIN2 (UniProt O14893), the log2 fold change in assay [1] was -0.05; in assay [2], -0.015; in assay [3], 0.017; in [4], -0.116; with entinostat, -0.055; with vorinostat, 0.102. Besides, the log2 fold change in the assay with citarinostat is -0.103; with silmitasertib, 0.038; in assay [5], 0.375 (active); in [6] it was 0.073; in the assay with entospletinib, 0.002.
In the case of GUK1 isoform 2 (UniProt Q16774), the log2 fold change was -0.126 in [1]; -0.029 in [2]; -0.059 in [3]; -0.064 in [4]; 0.065 with entinostat; -0.002 in the assay with vorinostat. In addition, the log2 fold change in the assay with citarinostat was 0.031; with silmitasertib, 0.044; in assay [5], -0.094; in assay [6], 0.122; in the assay with entospletinib it was 0.093.
In the case of HSPA8 (UniProt E9PN89), the log2 fold change was -0.317 in assay [1]; -0.283 in assay [2]; -0.172 in assay [3]; -0.372 in assay [4]; -0.135 with entinostat; -0.057 in the assay with vorinostat. Moreover, the log2 fold change is -0.304 with citarinostat; 0.365 in the assay with silmitasertib; -0.102 in assay [5]; -0.394 in assay [6]; 0.099 with entospletinib.
Take HAUS4 (UniProt Q9H6D7): the log2 fold change in assay [1] is 0.067; in assay [2], -0.165; in assay [3], 0.229; in assay [4], -0.089; with entinostat, 0.12; with vorinostat, 0.01. Moreover, the log2 fold change is -0.106 with citarinostat; 0.095 with silmitasertib; 0.088 in assay [5]; -0.08 in [6]; 0.147 in the assay with entospletinib.
With FBXO6 (UniProt Q9NRD1), the log2 fold change is -0.009 in [1]; 0.034 in assay [2]; 0.366 (active) in assay [3]; 0.028 in assay [4]; 0.013 with entinostat; 0.074 in the assay with vorinostat. Further, the log2 fold change with citarinostat is 0.075; with silmitasertib, 0.012; in assay [5], -0.017; in assay [6] it was 0.026; with entospletinib it was -0.055.
With HADHA (UniProt P40939), the log2 fold change in [1] was -0.035; in assay [2] it was 0.033; in [3] it was 0.131; in [4] it was 0.125; in the assay with entinostat, 0.045; with vorinostat, -0.059. In addition, the log2 fold change with citarinostat is 0.018; in the assay with silmitasertib it was -0.1; in [5], 1.01 (active); in assay [6], -0.007; with entospletinib, 0.01.
Regarding GNL3 (UniProt Q9BVP2), the log2 fold change was 0.08 in assay [1]; -0.061 in assay [2]; -0.098 in assay [3]; -0.088 in assay [4]; -0.069 with entinostat; -0.131 in the assay with vorinostat. Further, the log2 fold change in the assay with citarinostat was 0.134; in the assay with silmitasertib it was -0.066; in assay [5] it was -0.027; in assay [6] it was 0.041; with entospletinib, -0.12.
Consider GBF1 (UniProt Q92538), for which the log2 fold change in assay [1] is -0.026; in assay [2], -0.012; in assay [3] it was -0.122; in assay [4], -0.058; in the assay with entinostat it was 0.053; with vorinostat, 0.144. In addition, the log2 fold change was 0.124 with citarinostat; -0.018 with silmitasertib; -0.001 in [5]; -0.023 in assay [6]; -0.005 in the assay with entospletinib.
For HRC (UniProt P23327), the log2 fold change was -0.161 in [1]; 0.005 in [2]; -0.02 in [3]; -0.056 in assay [4]; -0.114 with entinostat; -0.128 in the assay with vorinostat. Moreover, the log2 fold change in the assay with citarinostat was -0.011; in the assay with silmitasertib it was 0.013; in assay [5] it was 0.023; in assay [6], -0.026; in the assay with entospletinib it was 0.032.
Consider FUBP3 (UniProt Q96I24), for which the log2 fold change in assay [1] was -0.023; in assay [2], 0.024; in assay [3], -0.048; in assay [4], -0.011; in the assay with entinostat it was 0.003; in the assay with vorinostat it was 0.062. In addition, the log2 fold change was -0.005 with citarinostat; 0.045 with silmitasertib; 0.186 in assay [5]; 0.006 in [6]; 0.022 with entospletinib.
